A selection: hits, their analogues and other compounds. The true share with any hit is near 7.3%.
FLuc counter: counter-screen for miR-21 project: firefly luciferase inhibitors or activators; P08659; purified FLuc, Km substrates, luminescence inhibition; Potency, µM (highest dose often 57.5 µM), without a hit: top-dose activity change, negative = inhibition, usual class: inhibitors; 360,000 compounds, 6.9% hits; AID 588342;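 note: plate controls were vehicle for no effect and reference inhibitor for full effect; nearly all actives have a fitted effect of over 55% in size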
Target sequence (P08659 whole entry, looked up): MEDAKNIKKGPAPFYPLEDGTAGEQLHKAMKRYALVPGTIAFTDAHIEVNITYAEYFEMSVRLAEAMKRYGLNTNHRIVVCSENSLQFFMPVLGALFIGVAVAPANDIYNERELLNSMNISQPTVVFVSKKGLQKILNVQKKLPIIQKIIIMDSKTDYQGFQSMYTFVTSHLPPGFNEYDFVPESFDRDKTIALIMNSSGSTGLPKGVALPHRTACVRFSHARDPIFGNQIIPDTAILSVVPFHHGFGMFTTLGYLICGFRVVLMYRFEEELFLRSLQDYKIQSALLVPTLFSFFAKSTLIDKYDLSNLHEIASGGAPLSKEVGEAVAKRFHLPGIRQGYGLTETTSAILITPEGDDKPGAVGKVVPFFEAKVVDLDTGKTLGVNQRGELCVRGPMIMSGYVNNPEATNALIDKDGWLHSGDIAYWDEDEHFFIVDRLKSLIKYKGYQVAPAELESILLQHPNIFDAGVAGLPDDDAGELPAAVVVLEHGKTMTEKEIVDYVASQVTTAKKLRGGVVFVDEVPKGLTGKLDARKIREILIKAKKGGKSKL
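Purified P. pyralis luciferase (10nM final) with 10uM D-luciferin and 10uM ATP (Km levels) in 50mM Tris acetate pH 7.5, 10mM Mg acetate, 0.01% Tween-20, 0.05% BSA; qHTS 6-point titration, ~60 µM downward; luminescence read.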
uPA generation: inhibitors of cell surface uPA generation. cell surface uPA generation assay, qHTS. Potency, µM (doses to about 38.3 µM), without a hit: at the top dose activity change, negative = inhibition, most hits filed as inhibitors. 330,000 compounds, 0.31% hits; active = well fitted inhibition curve with a large enough effect; inconclusive = small, poorly fitted or top-dose-only effect; inactive = no such curve, though single readings can be large or run the other way; tested in mouse RAW 264.7 cells; note: % is set by controls: 0 for no effect and ±100 for the full control effect; nearly all actives have a fitted effect of over 55% in size
Rab9 promoter act: Rab9 promoter activation; Potency, µM (doses to about 9.22 µM), inactives show at the highest dose activation, negative = inhibition, usual class: activators; Huh7 Rab9 promoter-luciferase reporter, luminescence, 24 h; 320,000 compounds, 2.8% hits; note: % of control where 0% means no effect; nearly all actives have a fitted effect of over 60% in size
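Cells were plated at 1500 per well in reduced-serum medium with 10% FBS and left 2 h. Compound in DMSO was then added for 24 h at 37 °C. Reporter signal was read by luminescence after 10 min with luciferase detection reagent.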
NPC1 prom act: activators of NPC1 promoter | Potency, µM (doses to about 9.22 µM), for inactives: at the top dose activation, usual class: activators | Huh7 NPC1 promoter luciferase reporter, 24 h | 320,000 compounds, 2.4% hits; note: % of control where 0% means no effect; nearly all actives have a fitted effect of over 60% in size
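Quantitative HTS used a cell-based reporter: Huh7 cells stably bearing the NPC1 promoter upstream of luciferase were treated with compounds for 24 h, and promoter activation was read as luminescence.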
SMN2 splice up: enhancers of SMN2 splice variant expression; HEK293 SMN2-luciferase splicing reporter, luminescence, 30-36 h; Potency, µM (highest dose often 46.1 µM), for inactives: at the top dose activity change, positive = activation, hits mostly activators; 210,000 compounds, 2.8% hits; AID 1458; note: % of control where 0% means no effect; nearly all actives have a fitted effect of over 55% in size
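HEK293 cells carry an SMN2 minigene-luciferase reporter in which exon 7 inclusion puts luciferase in frame. Cells were seeded at 2000 cells/well, attached for 10-12 hours, then exposed to compounds for 30-36 hours at 37C before ONE-Glo luminescence.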
ELG1 genotox: genotoxicity induction in ELG1-luciferase HEK293T cells; HEK293T ELG1-luciferase reporter, luminescence, 16 h; 330,000 compounds, 1.3% hits; AID 504466; Potency, µM (top dose mostly 46 µM), for inactives: at the highest dose activity change, positive = activation, usual class: activators; note: % of control where 0% means no effect; nearly all actives have a fitted effect of over 60% in size
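DMSO vehicle served as control against compound-treated ELG1-luciferase HEK293T cells; exposure lasted 16 hr at 37 °C and 5% CO2, followed by ONE-Glo luminescence detection after 30 min.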
* hit, by the source's call. Unless noted, calls come from the whole dose curve; as a rule, active = well fitted curve in the direction sought with a large enough effect; inconclusive = small, poorly fitted or top-dose-only effect, or another doubt; inactive = no such curve, though single readings can be large; an effect the other way counts as inactive or inconclusive. Potency is the fitted concentration of half-maximal effect.

How did C=CCn1c(C)cc(C(=O)CSc2nc3ccccc3[nH]2)c1C do in these assays?
FLuc counter: 0.3µM*; Rab9 promoter act: 0.32µM*; NPC1 prom act: 0.13µM*; SMN2 splice up: -59%; ELG1 genotox: inconclusive

What do the screens show for `N=c1oc2ccccc2cc1C(=O)NC1CCCCCC1`?
FLuc counter: 4.8µM*; uPA generation: -6%; Rab9 promoter act: -46%; NPC1 prom act: inconclusive; ELG1 genotox: inconclusive

Results for O=C(/C=C/c1ccco1)c1ccc(O)cc1 ?
FLuc counter: 13µM*; Rab9 promoter act: inconclusive; NPC1 prom act: 13%; SMN2 splice up: 6%; ELG1 genotox: inconclusive

What do the screens show for `Cc1ccc(-c2ccc(SCC(=O)NC3CCCC3)nn2)cc1`?
FLuc counter: inconclusive; uPA generation: 3%; Rab9 promoter act: 11%; NPC1 prom act: 13%; ELG1 genotox: -2%

What do the screens show for `CCC1CCc2sc(C(=O)NCC3CCCO3)cc2C1` (configuration not stated)?
FLuc counter: 5.4µM*; uPA generation: -16%; Rab9 promoter act: 1.8µM*; NPC1 prom act: 2.8µM*; ELG1 genotox: inconclusive

What do the screens show for `Cc1nc(NC(=O)/C=C/c2ccccc2)sc1C(=O)Nc1ccccc1Cl`?
FLuc counter: 12µM*; uPA generation: 5%; Rab9 promoter act: -6%; NPC1 prom act: 1%; SMN2 splice up: 13%; ELG1 genotox: 12%

What do the screens show for `CNc1cnn(-c2ccc(C)cc2)c(=O)c1Cl`?
FLuc counter: 13µM*; uPA generation: -1%; Rab9 promoter act: 3.2µM*; NPC1 prom act: 1.6µM*; SMN2 splice up: 11µM*; ELG1 genotox: inconclusive

Results for CCOC(=O)Cc1csc(NC(=O)c2ccc(C)o2)n1 ?
FLuc counter: -13%; Rab9 promoter act: 11%; NPC1 prom act: 3%; SMN2 splice up: -6%; ELG1 genotox: inconclusive

What do the screens show for `CCOC(=O)C1=C(C)N(c2ccc(C)cc2)C(=O)/C1=C\c1ccc(O)c(OC)c1`?
FLuc counter: -11%; uPA generation: inconclusive; Rab9 promoter act: -8%; NPC1 prom act: -13%; ELG1 genotox: 2%

How did Cn1c(=O)n(C)c2cc(N3CCOCC3)c(NS(=O)(=O)c3ccc(C(C)(C)C)cc3)cc21 do in these assays?
FLuc counter: -1%; SMN2 splice up: -4%

What do the screens show for `CC(=O)Nc1ccc(NC(=O)CNC(=O)c2cccc(C)c2)cc1`?
FLuc counter: -3%; uPA generation: 0%; Rab9 promoter act: -1%; NPC1 prom act: -3%; ELG1 genotox: 7%

How did CSc1ccccc1OCc1cc(C(=O)N(C)C(C)c2nc(C)cs2)no1 (configuration not stated) do in these assays?
FLuc counter: -8%; uPA generation: -8%; Rab9 promoter act: 3%; NPC1 prom act: 4%; ELG1 genotox: -8%

Results for Cc1cccc2nc(-c3cccnc3)c(Nc3ccc(C(C)C)cc3)n12 ?
FLuc counter: 3%; SMN2 splice up: -33%

What do the screens show for `COC(=O)c1ccc(C(=O)OC)c(NC(=O)Nc2ccc3c(c2)OCO3)c1`?
FLuc counter: 21µM*; uPA generation: 6%; Rab9 promoter act: inconclusive; NPC1 prom act: inconclusive; SMN2 splice up: inconclusive; ELG1 genotox: 15µM*

Results for Cc1ccc2nc(-c3ccc(C)o3)c(Nc3ccc4c(c3)OCCO4)n2c1 ?
FLuc counter: 21µM*; SMN2 splice up: 8.9µM*

Results for CC1CC(C)CN(C(=O)c2ccc(-c3ccc([N+](=O)[O-])cc3)o2)C1 (configuration not stated) ?
FLuc counter: 2%; uPA generation: -5%; Rab9 promoter act: inconclusive; NPC1 prom act: 22%; ELG1 genotox: 1%

Results for Cc1cccc(N(CC(=O)Nc2ccc(F)cc2)S(C)(=O)=O)c1 ?
FLuc counter: -1%; uPA generation: 2%; Rab9 promoter act: 0%; NPC1 prom act: -2%; SMN2 splice up: 6%; ELG1 genotox: 2%

Results for N/C(=N\OC(=O)/C=C/c1ccccc1)c1ccccn1 ?
FLuc counter: 0.67µM*; uPA generation: -6%; Rab9 promoter act: 2.5µM*; NPC1 prom act: inconclusive; SMN2 splice up: 13µM*; ELG1 genotox: 4.1µM*

Results for CCCc1ccc(OCC(=O)Nc2sc3c(c2C(=O)OCC)CCC(C(C)(C)C)C3)cc1 (configuration not stated) ?
FLuc counter: -5%; SMN2 splice up: 5%

What do the screens show for `CCc1cc2c(cc3c(=O)n(CC(=O)N4CCN(c5cccc(C)c5C)CC4)nc(CC)n32)s1`?
FLuc counter: -12%; SMN2 splice up: -3%

How did CC(C)(C)[C@]1(O)CCN2CC3c4ccccc4CCc4cccc(c43)[C@@H]2C1 (some centres not stated) do in these assays?
SMN2 splice up: -38%

How did COCCn1c(C)cc(C(=O)CSc2ccc3ccccc3n2)c1C do in these assays?
FLuc counter: 12µM*; uPA generation: 4%; Rab9 promoter act: inconclusive; NPC1 prom act: inconclusive; SMN2 splice up: 11µM*; ELG1 genotox: 4%

Results for Cc1ccc(C2=NN(C(=O)c3ccco3)C(O)(C(F)(F)F)C2)cc1 (configuration not stated) ?
FLuc counter: 19µM*; uPA generation: -1%; Rab9 promoter act: -2%; NPC1 prom act: -1%; ELG1 genotox: -2%

Results for COc1cccc2cc(-c3csc(-c4ccc(Cl)cc4)n3)c(=O)oc12 ?
FLuc counter: -5%

How did COc1ccc(NC(=O)CN2C(=O)C(=O)c3ccccc32)c(OC)c1 do in these assays?
FLuc counter: -1%; SMN2 splice up: -10%

What do the screens show for `CN(c1ccc(O)cc1)c1nc(-c2cccs2)cs1`?
FLuc counter: -1%; uPA generation: -3%; Rab9 promoter act: -4%; NPC1 prom act: -4%; ELG1 genotox: -3%

Results for O=C(NC1CCCCC1)c1ccc([N+](=O)[O-])cc1 ?
uPA generation: 2%

What do the screens show for `COc1ccc(Nc2nc(N)nc(CSCCO)n2)cc1`?
FLuc counter: inconclusive; uPA generation: -10%; Rab9 promoter act: 3%; NPC1 prom act: 19%; SMN2 splice up: 13%; ELG1 genotox: inconclusive

How did Cc1cc(SCC(=O)c2ccccc2)nc(C)n1 do in these assays?
FLuc counter: 12µM*; uPA generation: -2%; Rab9 promoter act: 2.5µM*; NPC1 prom act: 3.5µM*; SMN2 splice up: 29%; ELG1 genotox: inconclusive

Results for Cn1ncc2c1ncn1nc(CCc3ccccc3)nc21 ?
FLuc counter: 7.6µM*; uPA generation: 0%; Rab9 promoter act: 1.3µM*; NPC1 prom act: 0.79µM*; SMN2 splice up: inconclusive; ELG1 genotox: inconclusive

Results for Cc1ccc(Nc2ncnc3sc(C)c(C)c23)cc1 ?
FLuc counter: 21µM*; uPA generation: 4%; Rab9 promoter act: 29%; NPC1 prom act: 0%; SMN2 splice up: inconclusive; ELG1 genotox: inconclusive
